# Inconclusive results are not listed. A call without a number means that no potency is given here. Calls of active or inactive are those of the source. Calls follow the shape of the dose curve; as a rule, active = well fitted curve in the direction sought with a large enough effect; inconclusive = small, poorly fitted or top-dose-only effect, or another doubt; inactive = no such curve, though single readings can be large; an effect the other way counts as inactive or inconclusive.
# What was measured:
# [1] = qHTS of pediatric cancer cell lines to identify multiple opportunities for drug repurposing: Primary screen for OHS-50 cells (AID 1347103); also: nearly all actives have a fitted effect of over 40% in size; also: potency is read from the fitted curve at half-maximal effect
# In short: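 Cells (500-1,000/well) rested 5 h, then received compounds for 48 h; metabolically active cells were measured by CellTiter-Glo luminescence. Final concentrations spanned up to 46 µM (MIPE, 11-point) or 0.59 nM-46 µM (NPC, 8-point) in primary screens, 11-point in follow-ups.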
# [2] = qHTS of pediatric cancer cell lines to identify multiple opportunities for drug repurposing: Primary screen for Rh30 cells (AID 1347107); also: nearly all actives have a fitted effect of over 75% in size; also: potency is read from the fitted curve at half-maximal effect
# In short: (§1)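 Viability after 48 h compound treatment at 37C, 500-1,000 cells/well, read as ATP luminescence with CellTiter-Glo. Primary screens used 11-point (MIPE, 0.78 nM-46 µM) or 8-point (NPC, 0.59 nM-46 µM) final concentrations; follow-up screens used 11-point dilutions.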
# [3] = qHTS of pediatric cancer cell lines to identify multiple opportunities for drug repurposing: Primary screen for Rh41 cells (AID 1347108); also: nearly all actives have a fitted effect of over 70% in size; also: potency is read from the fitted curve at half-maximal effect
# In short: (§2)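 500-1,000 cells/well; 5 h pre-incubation 37 °C/5% CO2; compound pinned; 48 h; CellTiter-Glo, 15 min RT; luminescence. MIPE 11-pt from 0.78 nM, NPC 8-pt from 0.59 nM final. Bortezomib 2.3 µM final as positive control.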
# [4] = qHTS of pediatric cancer cell lines to identify multiple opportunities for drug repurposing: Confirmatory screen for NB1643 cells (AID 1347109); also: nearly all actives have a fitted effect of over 45% in size; also: potency is read from the fitted curve at half-maximal effect
# In short: as §1
# [5] = qHTS of pediatric cancer cell lines to identify multiple opportunities for drug repurposing: Confirmatory screen for A673 cells (AID 1347110); also: nearly all actives have a fitted effect of over 65% in size; also: potency is read from the fitted curve at half-maximal effect
# In short: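 Viability was read as ATP luminescence (CellTiter-Glo) after 48 h of compound exposure at 37 C in A673 cells seeded at 500-1,000/well. Titrations reached 46 uM final, with 11 points in the confirmatory screen. Concentration-response curves were fitted directly.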
# [6] = qHTS of pediatric cancer cell lines to identify multiple opportunities for drug repurposing: Confirmatory screen for SK-N-MC cells (AID 1347111);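 also: cells exposed to compound for 48 h before the readout; nearly all actives have a fitted effect of over 70% in size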; also: potency is read from the fitted curve at half-maximal effect
# In short: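 SK-N-MC cells at 500-1,000 cells/well in growth media were pre-incubated 5 h, then exposed to compounds at 11-point dilutions for 48 h at 37 degrees C, 5% CO2. Viability was read as CellTiter-Glo luminescence.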
# [7] = qHTS of pediatric cancer cell lines to identify multiple opportunities for drug repurposing: Confirmatory screen for BT-12 cells (AID 1347112); also: nearly all actives have a fitted effect of over 55% in size; also: potency is read from the fitted curve at half-maximal effect
# In short: as §1
# [8] = qHTS of pediatric cancer cell lines to identify multiple opportunities for drug repurposing: Primary screen for MG 63 (6-TG R) cells (AID 1347105); also: nearly all actives have a fitted effect of over 50% in size; also: potency is read from the fitted curve at half-maximal effect
# In short: as §2
# [9] = qHTS of pediatric cancer cell lines to identify multiple opportunities for drug repurposing: Primary screen for control Hh wild type fibroblast cells (AID 1347106);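 also: series mostly up to about 46 µM; a drop in luminescence marks cytotoxicity and a rise apparent proliferation; nearly all actives have a fitted effect of over 55% in size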
# In short: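 Cells (500-1,000/well) in growth media were settled 5 h at 37 degrees C, then given compounds for 48 h. Viability was read as CellTiter-Glo luminescence. Primary runs used MIPE at 11 points (0.78 nM-46 µM) and NPC at 8 points (0.59 nM-46 µM); follow-ups used 11 points.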
# [10] = qHTS of pediatric cancer cell lines to identify multiple opportunities for drug repurposing: Primary screen for RD cells (AID 1347104); also: nearly all actives have a fitted effect of over 55% in size; also: potency is read from the fitted curve at half-maximal effect
# In short: as §2
compound,measurement,setting,value
COc1ccc(S(=O)(=O)Nc2cccnc2Nc2ccc(O)cc2)cc1,Potency,[1],0.306 µM (active)
same,Potency,[2],inactive
same,Potency,[3],0.187 µM (active)
same,Potency,[4],0.522 µM (active)
same,Potency,[5],0.928 µM (active)
same,Potency,[6],2.61 µM (active)
same,Potency,[7],3.29 µM (active)
CC(=O)C1=C(O)C=C2Oc3c(C(C)=O)c(O)c(C)c(O)c3C2(C)C1=O (stereo unspecified),Potency,[1],1.72 µM (active)
same,Potency,[8],inactive
same,Potency,[3],inactive
CCOC(=O)C1=C(C)NC(=S)NC1c1cccc(O)c1 (stereo unspecified),Potency,[1],0.0968 µM (active)
same,Potency,[9],inactive
same,Potency,[2],inactive
same,Potency,[5],11.7 µM (active)
same,Potency,[6],5.22 µM (active)
same,Potency,[7],inactive
CS[C@H]1SC[C@@H]2C(=O)N(C)[C@H](C(C)C)C(=O)OC[C@H](NC(=O)c3cnc4ccccc4n3)C(=O)N[C@H](C)C(=O)N(C)[C@@H]1C(=O)N(C)[C@H](C(C)C)C(=O)OC[C@H](NC(=O)c1cnc3ccccc3n1)C(=O)N[C@H](C)C(=O)N2C,Potency,[1],0.0122 µM (active)
same,Potency,[8],0.0187 µM (active)
same,Potency,[2],inactive
same,Potency,[4],inactive
same,Potency,[5],0.0059 µM (active)
same,Potency,[6],13.1 µM (active)
same,Potency,[7],0.0093 µM (active)
CCN(CC)CCCCNc1ncc2c(n1)N(C)C(=O)N(c1c(Cl)c(OC)cc(OC)c1Cl)C2,Potency,[1],19.3 µM (active)
same,Potency,[8],inactive
same,Potency,[3],18.7 µM (active)
CC[C@H](CC[C@@H](C)[C@H]1CC[C@H]2[C@@H]3CC=C4C[C@@H](O)CC[C@]4(C)[C@@H]3CC[C@]12C)C(C)C,Potency,[10],inactive
same,Potency,[8],inactive
same,Potency,[9],inactive
Cc1nc(NC(=O)N2CCC[C@@H]2C(N)=O)sc1-c1ccnc(C(C)(C)C(F)(F)F)c1,Potency,[1],0.485 µM (active)
same,Potency,[8],1.18 µM (active)
same,Potency,[3],4.18 µM (active)
same,Potency,[5],16.5 µM (active)
same,Potency,[6],5.22 µM (active)
COc1cc(OC)c(C=CS(=O)(=O)Cc2ccc(OC)c(NCC(=O)O)c2)c(OC)c1,Potency,[1],0.172 µM (active)
same,Potency,[8],inactive
same,Potency,[2],inactive
same,Potency,[4],0.414 µM (active)
same,Potency,[5],0.369 µM (active)
same,Potency,[6],0.293 µM (active)
O=C1c2cccc(O)c2C(=O)c2c(O)cc(CO)cc21,Potency,[1],inactive
same,Potency,[8],inactive
same,Potency,[3],inactive
CC(C)Oc1ccc(C(=O)N[C@H](CNC(=O)CN(C)C)Cc2ccc(-c3cn4cccc([C@H](C)O)c4n3)cc2)cc1Cl,Potency,[1],2.43 µM (active)
same,Potency,[9],inactive
same,Potency,[3],1.18 µM (active)
CCCCCCCCCCCCc1ccc(S(=O)(=O)Nc2nncs2)cc1,Potency,[10],inactive
same,Potency,[8],inactive
same,Potency,[9],inactive
COc1cccc2c1C(=O)c1c(O)c3c(c(O)c1C2=O)C[C@@](O)(C(=O)CO)C[C@@H]3O[C@H]1C[C@H](N)[C@@H](O)[C@H](C)O1,Potency,[1],0.611 µM (active)
same,Potency,[8],1.48 µM (active)
same,Potency,[2],inactive
same,Potency,[4],0.165 µM (active)
same,Potency,[5],0.293 µM (active)
same,Potency,[6],0.165 µM (active)
same,Potency,[7],0.585 µM (active)
CCOC(=O)[C@@H](N)Cc1ccc(-c2cc(O[C@H](c3ccc(Cl)cc3-n3ccc(C)n3)C(F)(F)F)nc(N)n2)cc1,Potency,[1],24.3 µM (active)
same,Potency,[9],inactive
same,Potency,[6],32.9 µM (active)
N#CC(=C(O)c1ccc(Cl)cc1Cl)c1nc2cc(Cl)ccc2c(=O)[nH]1,Potency,[10],inactive
same,Potency,[8],inactive
same,Potency,[9],inactive
same,Potency,[2],inactive
same,Potency,[3],inactive
Nc1ccc(C(=O)Nc2cccc(-c3nc(N4CCOCC4)c4oc5ncccc5c4n3)c2)cn1,Potency,[1],6.11 µM (active)
same,Potency,[9],inactive
C=CCNC1=C2C[C@@H](C)C[C@H](OC)[C@@H](O)[C@@H](C)C=C(C)[C@H](OC(N)=O)[C@@H](OC)C=CC=C(C)C(=O)NC(=CC1=O)C2=O,Potency,[1],1.22 µM (active)
same,Potency,[8],23.5 µM (active)
same,Potency,[2],13.2 µM (active)
same,Potency,[3],3.72 µM (active)
same,Potency,[4],1.17 µM (active)
same,Potency,[5],1.17 µM (active)
same,Potency,[6],2.33 µM (active)
same,Potency,[7],inactive
C#C[C@]1(O)CC[C@@H]2[C@@H]3CCC4=CC(=O)CC[C@@H]4[C@H]3CC[C@@]21CC,Potency,[10],inactive
same,Potency,[8],inactive
same,Potency,[9],inactive
Cc1cncc2cccc(S(=O)(=O)N3CCCN(C(=O)CN)C[C@@H]3C)c12,Potency,[10],inactive
same,Potency,[8],inactive
same,Potency,[9],inactive
OCCN1C[C@H](O)[C@@H](O)[C@H](O)[C@@H]1CO,Potency,[10],inactive
same,Potency,[8],inactive
same,Potency,[9],inactive
same,Potency,[2],inactive
CC[C@@]1([C@@H]2O[C@@H]([C@H]3O[C@@](O)(CO)[C@H](C)C[C@H]3C)C[C@H]2C)CC[C@H]([C@]2(C)CC[C@]3(C[C@H](O)[C@@H](C)[C@@H]([C@@H](C)[C@@H](OC)[C@H](C)C(=O)O)O3)O2)O1,Potency,[1],0.188 µM (active)
same,Potency,[3],inactive
same,Potency,[4],0.362 µM (active)
same,Potency,[5],1.02 µM (active)
same,Potency,[6],0.229 µM (active)
same,Potency,[7],1.15 µM (active)
CC(C)C[C@H](NC(=O)[C@@H](NC(=O)c1cccc(-c2ccccc2)n1)[C@@H](C)O)B(O)O,Potency,[1],0.432 µM (active)
same,Potency,[8],0.0296 µM (active)
same,Potency,[3],0.0935 µM (active)
same,Potency,[4],0.0827 µM (active)
same,Potency,[5],0.0737 µM (active)
same,Potency,[6],0.0147 µM (active)
same,Potency,[7],0.0827 µM (active)
C[C@H](NC(=O)[C@@H](O)c1cc(F)cc(F)c1)C(=O)N[C@@H]1C(=O)N(C)c2ccccc2-c2ccccc21,Potency,[1],inactive
same,Potency,[9],inactive
CC1(C)O[C@@H]2C[C@H]3[C@@H]4CCC5=CC(=O)C=C[C@]5(C)[C@@H]4[C@@H](O)C[C@]3(C)[C@]2(C(=O)CO)O1,Potency,[1],inactive
same,Potency,[8],inactive
same,Potency,[3],inactive
same,Potency,[4],inactive
same,Potency,[5],inactive
same,Potency,[6],inactive
same,Potency,[7],inactive
CC(N[C@H]1CCCC[C@H]1NC(=O)c1ccc(Cl)cc1)c1cccc2ccccc12 (stereo partly specified),Potency,[1],6.11 µM (active)
same,Potency,[9],inactive
same,Potency,[2],inactive
same,Potency,[4],20.8 µM (active)
same,Potency,[5],16.5 µM (active)
same,Potency,[6],2.61 µM (active)
CC(C)c1cc(C(C)C)c(CC(=O)NS(=O)(=O)Oc2c(C(C)C)cccc2C(C)C)c(C(C)C)c1,Potency,[1],27.3 µM (active)
same,Potency,[9],inactive
same,Potency,[2],inactive
COc1cc(N2CCC(C(N)=O)CC2)ccc1Nc1nc(N)c(Cl)c(Nc2ccccc2S(=O)(=O)C(C)C)n1,Potency,[1],0.0611 µM (active)
same,Potency,[2],inactive
same,Potency,[3],0.59 µM (active)
O=C1CSC(=O)N1C(CCc1ccncc1)COc1ccc(-c2cccc([N+](=O)[O-])c2)cc1 (stereo unspecified),Potency,[1],4.85 µM (active)
same,Potency,[9],inactive
C=CC[C@@H]1C=C(C)C[C@H](C)C[C@H](OC)[C@H]2O[C@@](O)(C(=O)C(=O)N3CCCC[C@H]3C(=O)O[C@H](C(C)=C[C@@H]3CC[C@H](O)[C@H](OC)C3)[C@@H](C)[C@@H](O)CC1=O)[C@@H](C)C[C@@H]2OC,Potency,[1],6.11 µM (active)
same,Potency,[9],inactive
same,Potency,[2],inactive
O=C(O)c1ccc(Nc2ncc3c(n2)-c2ccc(Cl)cc2C(c2c(F)cccc2F)=NC3)cc1,Potency,[10],29.6 µM (active)
same,Potency,[8],23.5 µM (active)
same,Potency,[9],inactive
same,Potency,[5],10.4 µM (active)
same,Potency,[6],4.14 µM (active)
same,Potency,[7],inactive
CC1(C)CC(O)CC(C)(C)N1[O],Potency,[10],inactive
same,Potency,[8],inactive
same,Potency,[9],inactive
same,Potency,[3],inactive
COc1ccc(C(C)=O)c(O)c1,Potency,[10],16.6 µM (active)
same,Potency,[8],inactive
same,Potency,[9],inactive
same,Potency,[2],inactive
same,Potency,[5],inactive
same,Potency,[6],inactive
same,Potency,[7],inactive
O=C(Nc1ccc(Oc2ccnc3[nH]ccc23)c(F)c1)c1cccn(-c2ccc(F)cc2)c1=O,Potency,[10],inactive
same,Potency,[8],inactive
same,Potency,[9],inactive
same,Potency,[2],inactive
same,Potency,[3],inactive
COc1ccc(S(=O)(=O)Nc2cc(-c3c(O)ccc4ccccc34)c(O)c3ccccc23)cc1,Potency,[10],29.6 µM (active)
same,Potency,[8],18.7 µM (active)
same,Potency,[9],inactive
same,Potency,[3],18.7 µM (active)
CC(C(C)N1CC(=O)NC(=O)C1)N1CC(=O)NC(=O)C1 (stereo unspecified),Potency,[10],inactive
same,Potency,[8],inactive
same,Potency,[9],inactive
same,Potency,[3],inactive
same,Potency,[5],inactive
same,Potency,[6],2.93 µM (active)
same,Potency,[7],inactive

# — PubChem BioAssay (NCATS)
